Measured values as given in PubChem BioAssay (NCATS).
Inconclusive results are not listed. Calls of active or inactive are those of the source. Unless noted, the call rests on the fitted dose curve; in most records, active means well fitted curve in the direction sought with a large enough effect; inconclusive means small, poorly fitted or top-dose-only effect, or another doubt; inactive means no such curve, though single readings can be large; an effect the other way counts as inactive or inconclusive.

What was measured:
[1] = biological target: Glutathione peroxidase 1 (Homo sapiens) (UniProt P07203); assay: Primary qHTS Assay for Inhibitors of Recombinant Selenoprotein Glutathione Peroxidase 1 (GPX1) (AID 1845191); further: nearly all actives have a fitted effect of over 65% in size
Glutathione peroxidase 1 (Homo sapiens), sequence (P07203 whole entry, looked up): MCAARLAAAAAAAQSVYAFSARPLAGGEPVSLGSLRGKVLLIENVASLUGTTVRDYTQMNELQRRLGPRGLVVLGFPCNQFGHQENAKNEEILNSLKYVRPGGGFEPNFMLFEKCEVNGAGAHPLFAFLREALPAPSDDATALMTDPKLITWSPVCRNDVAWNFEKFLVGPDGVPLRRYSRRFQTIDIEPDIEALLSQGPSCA
How it was run: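 NADPH consumption tracked by fluorescence at 340/450 nm between t=0 and t=15 min, room temperature. Final mix: 10 nM GPX1, 100 nM glutathione reductase, 1 mM GSH, 0.5 mM NADPH, 0.5 mM cumene hydroperoxide, 0.01% BSA; 30 min compound–enzyme preincubation.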

[2] = biological target: Phospholipid hydroperoxide glutathione peroxidase GPX4 (Homo sapiens) (UniProt P36969); assay: Primary qHTS Assay for Inhibitors of Recombinant Selenoprotein Glutathione Peroxidase 4 (GPX4) (AID 1845192); further: series mostly up to about 50 µM; on the % scale 0 is the no-effect control and ±100 the full control effect; nearly all actives have a fitted effect of over 65% in size
Phospholipid hydroperoxide glutathione peroxidase GPX4 (Homo sapiens), sequence (P36969 whole entry, looked up): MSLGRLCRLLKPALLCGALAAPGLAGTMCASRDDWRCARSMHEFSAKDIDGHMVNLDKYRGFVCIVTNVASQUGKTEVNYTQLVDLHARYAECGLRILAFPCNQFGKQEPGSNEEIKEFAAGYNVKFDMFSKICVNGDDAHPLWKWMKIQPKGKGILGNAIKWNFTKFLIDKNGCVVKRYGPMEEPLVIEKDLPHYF
How it was run: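 NADPH consumption followed by fluorescence at 340/450 nm, t=0 and after 15 min at room temperature. Reaction started with cumene hydroperoxide (0.5 mM final) after 30 min compound–GPX4 preincubation; final 200 nM GPX4, 100 nM GR, 1 mM GSH, 0.5 mM NADPH.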

[3] = qHTS drug screen for cell cycle checkpoint inhibitors in PARPi-resistant BRCA-mutant ovarian cancer cell lines. (AID 1963452; calls by dose curve; further: potency means the concentration at half of the fitted maximal effect); conditions: PEO1/OlaR viability, CellTiter-Glo luminescence, 96 h; for Z-AUC: stronger effect = lower value
How it was run: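 PEO1, PEO4 and PEO1/OlaR ovarian cancer cells, 600 per well, exposed 96 h at 37C to a dilution series. Viability read by CellTiter-Glo luminescence, normalized to DMSO and empty wells; activity summarized as Z-AUC.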

[4] = biological target: Cytochrome P450 2D6 (Homo sapiens) (UniProt P10635); assay: qHTS for inhibitors of CYP2D6 against the NCATS DSHEA and TCM libraries (AID 1919972); further: on the % scale 0 is the no-effect control and ±100 the full control effect
Cytochrome P450 2D6 (Homo sapiens), sequence (P10635 whole entry, looked up): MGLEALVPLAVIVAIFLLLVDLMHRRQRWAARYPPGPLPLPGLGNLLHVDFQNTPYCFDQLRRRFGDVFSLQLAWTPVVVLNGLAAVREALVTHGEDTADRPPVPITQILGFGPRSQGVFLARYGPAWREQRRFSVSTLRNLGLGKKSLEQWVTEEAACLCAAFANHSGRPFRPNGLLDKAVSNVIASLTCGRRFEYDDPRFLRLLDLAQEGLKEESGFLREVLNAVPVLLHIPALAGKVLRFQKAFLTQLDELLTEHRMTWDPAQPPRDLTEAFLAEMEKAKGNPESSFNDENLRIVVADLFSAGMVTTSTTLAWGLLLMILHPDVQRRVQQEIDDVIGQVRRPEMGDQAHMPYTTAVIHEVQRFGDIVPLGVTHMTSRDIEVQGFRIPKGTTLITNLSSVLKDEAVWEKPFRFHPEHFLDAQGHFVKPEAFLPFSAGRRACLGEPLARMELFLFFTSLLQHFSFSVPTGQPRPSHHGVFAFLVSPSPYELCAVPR
How it was run: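 CYP2D6 enzyme with pro-luciferin substrate in manufacturer buffer (typically 100 mM KPO4), preincubated 15 min RT with substances (most at 19.5 nM upward); NADPH regeneration system (1x) started 30–45 min RT reaction; P450-Glo luminescence read after 30 min; quinidine as intraplate control.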

[5] = biological target: Cytochrome P450 2C9 (Homo sapiens) (UniProt P11712); assay: qHTS for inhibitors of CYP2C9 against the NCATS DSHEA and TCM libraries (AID 1919973);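 further: luminogenic pro-luciferin CYP2C9 substrate turned into luciferin with NADPH regeneration; series mostly up to about 34 µM; on the % scale 0 is the no-effect control and ±100 the full control effect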
Cytochrome P450 2C9 (Homo sapiens), sequence (P11712 whole entry, looked up, canonical isoform): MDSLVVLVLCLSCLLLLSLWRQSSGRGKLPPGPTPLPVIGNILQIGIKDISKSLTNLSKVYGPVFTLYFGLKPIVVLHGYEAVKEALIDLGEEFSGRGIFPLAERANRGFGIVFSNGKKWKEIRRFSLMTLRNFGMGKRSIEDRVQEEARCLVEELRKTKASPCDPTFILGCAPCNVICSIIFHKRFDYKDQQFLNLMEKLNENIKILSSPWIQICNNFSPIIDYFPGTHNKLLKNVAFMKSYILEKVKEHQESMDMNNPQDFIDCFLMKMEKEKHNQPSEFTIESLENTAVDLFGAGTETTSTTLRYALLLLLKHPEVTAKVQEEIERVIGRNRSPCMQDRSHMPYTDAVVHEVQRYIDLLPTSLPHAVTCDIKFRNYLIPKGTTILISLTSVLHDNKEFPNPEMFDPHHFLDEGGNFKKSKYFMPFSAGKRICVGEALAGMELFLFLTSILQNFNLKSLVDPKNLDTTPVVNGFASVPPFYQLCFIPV
How it was run: (§1)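 Concentration-response screening with isoform-matched pro-luciferin substrates. The CYP reaction was initiated by NADPH regenerating solution and ran 30-45 min in darkness at room temperature.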

[6] = biological target: Cytochrome P450 2C19 (Homo sapiens) (UniProt P33261); assay: qHTS for inhibitors of CYP2C19 against the NCATS DSHEA and TCM libraries (AID 1919974);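 further: luminescence from luciferin released by CYP2C19 oxidation of a pro-luciferin substrate; on the % scale 0 is the no-effect control and ±100 the full control effect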
Cytochrome P450 2C19 (Homo sapiens), sequence (P33261 whole entry, looked up): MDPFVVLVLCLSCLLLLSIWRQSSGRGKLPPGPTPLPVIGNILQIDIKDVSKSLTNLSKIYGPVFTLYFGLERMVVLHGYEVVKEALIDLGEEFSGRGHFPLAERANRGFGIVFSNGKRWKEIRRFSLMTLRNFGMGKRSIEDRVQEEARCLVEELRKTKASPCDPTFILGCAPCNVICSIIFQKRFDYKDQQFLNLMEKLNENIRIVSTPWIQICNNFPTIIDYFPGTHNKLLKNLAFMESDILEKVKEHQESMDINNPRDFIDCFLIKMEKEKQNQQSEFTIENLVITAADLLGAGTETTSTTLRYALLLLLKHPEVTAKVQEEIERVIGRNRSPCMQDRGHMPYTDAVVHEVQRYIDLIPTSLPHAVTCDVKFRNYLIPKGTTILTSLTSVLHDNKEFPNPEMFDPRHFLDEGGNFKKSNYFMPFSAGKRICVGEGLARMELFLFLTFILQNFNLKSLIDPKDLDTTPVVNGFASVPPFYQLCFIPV
How it was run: as §1

[7] = KB-3-1 P-gp reporter qHTS against the NCATS DSHEA and TCM libraries (AID 1919975); further: 0% is about no effect
How it was run: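 72 h exposure of KB-3-1 cells (DMEM, 10% FBS) to DSHEA/TCM samples, concentration-response; cell viability measured as CellTiter-Glo luminescence after 30 min at room temperature.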

[8] = biological target: Cytochrome P450 1A2 (Homo sapiens) (UniProt P05177); assay: qHTS for inhibitors of CYPIA2 against the NCATS DSHEA and TCM libraries (AID 1919976);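 further: light from luciferin formed by CYP1A2 from a pro-luciferin substrate; series mostly up to about 37 µM; on the % scale 0 is the no-effect control and ±100 the full control effect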
Cytochrome P450 1A2 (Homo sapiens), sequence (P05177 whole entry, looked up): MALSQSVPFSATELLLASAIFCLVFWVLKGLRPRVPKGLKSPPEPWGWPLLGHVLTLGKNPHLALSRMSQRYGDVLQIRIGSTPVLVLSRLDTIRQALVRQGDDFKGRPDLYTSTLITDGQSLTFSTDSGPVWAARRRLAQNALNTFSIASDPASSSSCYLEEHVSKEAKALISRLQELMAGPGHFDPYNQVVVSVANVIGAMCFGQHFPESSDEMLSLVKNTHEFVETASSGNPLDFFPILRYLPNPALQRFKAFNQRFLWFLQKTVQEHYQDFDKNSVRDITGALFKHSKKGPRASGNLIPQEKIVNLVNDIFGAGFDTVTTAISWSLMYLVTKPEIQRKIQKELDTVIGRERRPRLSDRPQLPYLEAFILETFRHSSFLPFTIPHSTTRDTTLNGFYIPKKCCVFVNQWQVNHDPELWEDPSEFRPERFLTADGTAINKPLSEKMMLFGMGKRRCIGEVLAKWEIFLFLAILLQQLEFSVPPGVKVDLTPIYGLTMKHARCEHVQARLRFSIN
How it was run: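 Enzyme and pro-luciferin substrate, or substrate alone as no-enzyme background, are pre-incubated with test samples for 15 min at room temperature. NADPH regeneration system (1x final) initiates a 30-45 min dark reaction; luciferase detection reagent follows before luminescence reading.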

[9] = qHTS Counterscreen for compound interference against the NCATS DSHEA and TCM libraries (AID 1919978); conditions: firefly luciferase detection reagent interference, luminescence; further: % of control where 0% means no effect
How it was run: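 Read-out is luminescence after 30 min at RT with luciferin detection reagent. Before that, compounds (19.5 nM to 39.8 uM final) sat 15 min at RT with 1 uM D-luciferin or 100 mM potassium phosphate buffer. PTC124 served as intraplate control.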

[10] = Dual reporter qHTS for agonist of Pregnane X Receptor (hPXR) against the NCATS DSHEA and TCM libraries: Fluorescence readout (AID 1920058); further: 0% is about no effect
How it was run: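 Cells were plated at 2000 per well and allowed to attach for 5 h. Test substances were pinned in and incubated roughly 24 h. CellTiter-Fluor was then added and fluorescence measured after 1 h.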

[11] = biological target: Nuclear receptor subfamily 1 group I member 2 (Homo sapiens) (UniProt O75469); assay: Dual reporter qHTS for agonist of Pregnane X Receptor (hPXR) against the NCATS DSHEA and TCM libraries: Luminescence readout (AID 1920059); further: 0% is about no effect
Nuclear receptor subfamily 1 group I member 2 (Homo sapiens), sequence (O75469 whole entry, looked up): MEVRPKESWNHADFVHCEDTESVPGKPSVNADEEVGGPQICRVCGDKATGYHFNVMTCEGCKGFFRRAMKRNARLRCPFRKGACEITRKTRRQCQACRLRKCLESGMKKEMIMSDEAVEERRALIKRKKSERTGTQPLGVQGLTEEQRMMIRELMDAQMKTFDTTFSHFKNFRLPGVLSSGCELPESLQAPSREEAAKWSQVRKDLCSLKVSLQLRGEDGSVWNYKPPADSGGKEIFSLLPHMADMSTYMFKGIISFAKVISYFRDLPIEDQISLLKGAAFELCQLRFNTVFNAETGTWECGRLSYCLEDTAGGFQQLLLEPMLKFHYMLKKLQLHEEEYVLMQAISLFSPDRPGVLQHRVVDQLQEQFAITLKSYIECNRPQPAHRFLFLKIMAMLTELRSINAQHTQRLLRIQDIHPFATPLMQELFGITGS
How it was run: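 Luminescent PXR reporter read (ONE-Glo) after a CellTiter-Fluor viability read, following 24 h, 37C treatment of HepG2 cells stably carrying hPXR-Luc.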

[12] = biological target: Nuclear receptor subfamily 1 group I member 2 (Homo sapiens) (UniProt O75469); assay: Dual reporter qHTS for antagonist of Pregnane X Receptor (hPXR) against the NCATS DSHEA and TCM libraries: Luminescence Readout (AID 1920060);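 further: HepG2 cells carrying hPXR luciferase reporter stimulated with rifampicin at 2 µM; 0% is about no effect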
How it was run: (§2)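 hPXR-Luc HepG2 cells exposed 24 h at 37 C to compounds with 2 uM rifampicin in antagonist mode; luciferase luminescence measured by ONE-Glo, with CellTiter-Fluor viability read beforehand.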

[13] = Dual reporter qHTS for antagonist of Pregnane X Receptor (hPXR) against the NCATS DSHEA and TCM libraries: Fluorescence Readout (AID 1920061); further: 0% is about no effect
How it was run: as §2

[14] = biological target: Cytochrome P450 3A4 (Homo sapiens) (UniProt P08684); assay: qHTS for inhibitors of CYP3A4 against the NCATS DSHEA and TCM libraries (AID 1919971);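 further: on the % scale 0 is the no-effect control and ±100 the full control effect; inhibition lowers luminescence from luciferin made by CYP3A4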
Cytochrome P450 3A4 (Homo sapiens), sequence (P08684 whole entry, looked up): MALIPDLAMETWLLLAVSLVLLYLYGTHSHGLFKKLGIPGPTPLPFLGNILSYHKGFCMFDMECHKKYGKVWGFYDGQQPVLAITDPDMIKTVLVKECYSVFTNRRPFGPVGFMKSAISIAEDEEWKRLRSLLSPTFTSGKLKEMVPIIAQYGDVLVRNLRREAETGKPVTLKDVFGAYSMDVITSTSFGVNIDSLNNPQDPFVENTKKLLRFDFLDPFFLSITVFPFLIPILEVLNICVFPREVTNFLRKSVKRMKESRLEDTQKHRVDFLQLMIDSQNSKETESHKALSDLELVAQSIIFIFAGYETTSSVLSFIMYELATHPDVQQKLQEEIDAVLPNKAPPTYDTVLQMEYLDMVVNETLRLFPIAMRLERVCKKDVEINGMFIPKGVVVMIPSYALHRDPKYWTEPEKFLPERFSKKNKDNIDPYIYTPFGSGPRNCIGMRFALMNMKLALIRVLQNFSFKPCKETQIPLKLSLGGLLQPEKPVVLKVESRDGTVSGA
How it was run: as §1

CC1(C)O[C@@H]2C[C@H]3[C@@H]4CCC5=CC(=O)C=C[C@]5(C)[C@H]4[C@@H](O)C[C@]3(C)[C@]2(C(=O)CO)O1
0.804: Z-AUC ([3]; measured here: PEO4 Z-AUC)
1.46: Z-AUC ([3]; measured here: PEO1 parental Z-AUC)
inactive: Potency [1] | Potency [2] | Z-AUC [3] 0.315

C[C@H]1[C@H](C)CC[C@]2(C(=O)O)CC[C@]3(C)C(=CC[C@@H]4[C@@]5(C)C[C@@H](O)[C@H](O)[C@@](C)(CO)[C@@H]5CC[C@]43C)[C@H]12
inactive: outcome [4] | Potency [5] | Potency [6] | outcome [7] | outcome [8] | max response [9] 2.22% | outcome [10] | outcome [11] | outcome [12] | outcome [13]

CCCCC(=O)OCC(=O)[C@]1(O)Cc2c(O)c3c(c(O)c2[C@@H](O[C@H]2C[C@H](NC(=O)C(F)(F)F)[C@H](O)[C@H](C)O2)C1)C(=O)c1c(OC)cccc1C3=O
active: Potency [3] 549 nM

Cc1c(C)c2c(c(C)c1O)CC[C@@](C)(CCC[C@H](C)CCC[C@H](C)CCCC(C)C)O2
inactive: outcome [14] | Potency [5] | Potency [6] | outcome [7] | outcome [8] | max response [9] -0.537% | outcome [10] | outcome [11] | outcome [12] | outcome [13]
